# Hits are enriched below; roughly 2.6% of the tested compounds scored in any of these assays.
# TGFb SMAD3 inh: TGF-b pathway inhibition; HepG2 CAGA-GFP TGF-b/SMAD3 reporter, GFP fluorescence, 18 h; TGF-beta stimulated, 500 pg/mL final; 410,000 compounds, 1.2% hits; Potency, µM (doses to about 46.1 µM), hits mostly inhibitors; further: nearly all actives have a fitted effect of over 65% in size
#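 GFP signal (ex488/em500-530) from TGF-beta-stimulated HEPG2 CAGA-GFP cells, 500 pg/mL final, 18 h at 37 degrees C in DMEM plus 1% FBS, normalized to unstimulated and DMSO-stimulated controls.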
# uPA generation: cell surface uPA generation inhibition. cell surface uPA generation assay, qHTS. 330,000 compounds, 0.31% hits. AID 540303. Potency, µM (series often up to 38.3 µM), usual class: inhibitors; active means well fitted inhibition curve with a large enough effect; inconclusive means small, poorly fitted or top-dose-only effect; inactive means no such curve, though single readings can be large or run the other way; tested in mouse RAW 264.7 cells; further: nearly all actives have a fitted effect of over 55% in size
# HepG2 tox: kills HepG2 cells in TGF-b inhibitor counter-screen | 410,000 compounds, 0.76% hits | Potency, µM (series often up to 46.1 µM), most hits filed as cytotoxic | HepG2 CAGA-GFP viability, ATP luminescence, 18 h
#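 HepG2 CAGA-GFP cells (1000/well, DMEM with 1% FBS) received compound, then TGF-beta at 500 pg/mL final, and were incubated 18 hours at 37 degrees C. Viability was read by CellTiter-Glo luminescence. Media-only wells were set as complete cell-killing and DMSO as no toxicity.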
# ATXN2 expr inh: inhibitors of ATXN2 expression; HEK-293 ATXN2-luciferase reporter, luminescence, 24 h; Potency, µM (highest dose often 57 µM), usual class: inhibitors; 360,000 compounds, 0.72% hits; AID 1745845; further: nearly all actives have a fitted effect of over 55% in size
#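 ATXN2-luciferase reporter cells (luciferase flanked by upstream and downstream ATXN2 gene portions) were treated 24 h at 37 °C with compounds at up to 57 uM. SteadyGlo luminescence gave expression; GF-AFC fluorescence gave viability.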
# Giardia kill: Giardia lamblia killing. Giardia lamblia trophozoite viability. activity change, % at 7.66 µM, hits read low. 340,000 compounds, 0.15% hits; in the data active means activity change below about -80%; inconclusive means between about -30% and that limit;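 further: parasites exposed to compound for two days anaerobically before the ATP read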
#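 Viability, read as ATP luminescence: trophozoites at 100 cells/well, compound added, 48 hrs anaerobic at 37 deg C, then 15-30 min room-temperature development before reading.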
# S2 tox: viability counter-screen for ATXN expression inhibitors. Potency, µM (titrated, usually from 56.7 µM), actives largely listed as cytotoxic. S2 cells (HEK-293 line with an ATXN2-luciferase reporter) viability, CellTiter-Fluor protease fluorescence, 24 h. AID 651635. 400,000 compounds, 0.49% hits; further: nearly all actives have a fitted effect of over 40% in size
# Numbers stand for hits; – = inactive; ? = inconclusive; · = not tested or not shown; ! = not confirmed by another sample; [ ] = remark or other dose. Unless noted, the call rests on the fitted dose curve; in most records, active means well fitted curve in the direction sought with a large enough effect; inconclusive means small, poorly fitted or top-dose-only effect, or another doubt; inactive means no such curve, though single readings can be large; an effect the other way counts as inactive or inconclusive.
SMILES,TGFb SMAD3 inh,uPA generation,HepG2 tox,ATXN2 expr inh,Giardia kill,S2 tox
CCC(C(=O)NC1CCCCC1)n1c(SCc2cccc(C)c2)nc2ccncc21 (stereo not given),12.6µM,?,–,–,–,?
Cc1cc(/C=C/c2cccc3sc(C)[n+](CCCCI)c23)ccc1N(CCCl)CCCl,?,·,–,·,·,·
O=C1NCN(c2ccccc2)C12CCN(C(CCc1ccccc1)c1nnnn1C1CCCC1)CC2 (stereo not given),11.2µM,·,–,?,·,31.6µM
NC(Cc1ccccc1)c1csc(Nc2ccccn2)n1 (stereo not given),?,·,–,–,·,?
CC[C@@]1(O)C(=O)OCc2c1cc1n(c2=O)Cc2cc3ccccc3nc2-1,–,·,–,0.019µM,–,·
O=C1N[C@@H](c2ccccc2)COC(=O)[C@H](Cc2ccc(F)cc2)C/C=C\C[C@H]1CC(=O)N(CCO)Cc1ccccc1,–,–,–,–,–,–
CN(CCc1ccccc1)C(=O)c1ccc(NC(=O)Cc2ccc([N+](=O)[O-])cc2)cc1,?,?,–,–,–,–
Cc1c(N)nc([C@H](CC(N)=O)NC[C@@H](N)C(N)=O)nc1C(=O)N[C@H](C(=O)N[C@@H](C)[C@H](O)[C@@H](C)C(=O)N[C@@H](C(=O)NCCc1nc(-c2nc(C(=O)NCCC[S+](C)C)cs2)cs1)[C@@H](C)O)C(O[C@H]1O[C@H](CO)[C@H](O)[C@@H](O)[C@@H]1O[C@H]1O[C@H](CO)[C@@H](O)[C@H](OC(N)=O)[C@H]1O)c1cnc[nH]1 (stereo not given in full),·,·,·,14µM,·,·
O=C1OC(CCN2CCCCC2)OC1(c1ccccc1)c1ccccc1 (stereo not given),·,·,·,–,·,–
CC(C)=CCN1CC[C@]2(C)c3cc(O)ccc3C[C@H]1[C@H]2C,·,·,·,·,·,–
CC(COc1ccccc1)N(CCCl)Cc1ccccc1 (stereo not given),–,–,–,–,–,–
CCOc1ccc(N=Cc2c(O)n(-c3ccc(C)c(C)c3)c(=O)[nH]c2=O)cc1,–,–,5.6µM,–,–,–
C[C@@H]1[C@@H]2Cc3ccc(O)cc3[C@@]1(C)CCN2CCc1ccccc1,·,·,·,·,·,–
N#CC(C#N)=NNc1ccc([N+](=O)[O-])cc1,?,–,–,–,–,14µM
CCc1nc2ccc(Br)cc2c(=O)n1-c1ccccc1C(F)(F)F,–,–,–,–,–,–
Nc1nonc1C(=O)N/N=C/c1ccc([N+](=O)[O-])o1,16µM,–,–,–[11.3 µM],–,–
O=C(Nc1cccc(Br)c1)Oc1cccc2cccnc12,?,·,2.82µM,6.31µM,·,?
O=C1NCN(c2ccccc2)C12CCN(C(c1cccs1)c1nnnn1C1CCCC1)CC2 (stereo not given),?,·,–,?,·,?
O=C(OC1CCN(CCCl)CC1)C(c1ccccc1)c1ccccc1,–,?,–,–,–,–
C1=NCCc2c1[nH]c1ccccc21,?,–,–,?,–,–
CN(CCc1ccccc1)Cc1c[nH]c2ccccc12,14µM,2.2µM,11µM,·,–,?
Cc1cccc(NC(=O)Cn2cc(C(=O)c3ccccc3)c3ccccc32)c1,10µM,·,–,·,·,·
COc1cc([C@@H]2c3cc4c(cc3[C@@H](OC)[C@H]3COC(=O)[C@H]23)OCO4)cc(OC)c1O,?,1.58µM,–,–,–,?
CCN(CC)Cc1c[nH]c2ccccc12,–,–,–,–,–,–
O=C(NN=Cc1ccc(N(CCCl)CCCl)cc1Cl)c1cccnc1,5µM,–,–,?,–,?
O=C1NCN(c2ccccc2)C12CCN(C(CCc1ccccc1)c1nnnn1C1CCCCC1)CC2 (stereo not given),12.6µM,·,–,?,·,?
C[C@@H](N)C(=O)c1ccccc1,·,·,·,·,·,–
COc1cccc2c1C(=O)c1c(O)c3c(c(O)c1C2=O)C[C@@](O)(C(=O)CO)CC3OC1CC(N2CCOC(OC)C2)C(O)C(C)O1 (stereo not given in full),·,·,·,28µM,·,45µM
Cc1ccc2oc(=O)n(CC(=O)c3ccc(F)cc3)c2c1,–,–,–,–,–,–
COc1cccc(NC(=O)Cn2cc(C(=O)c3ccccc3)c3ccccc32)c1,10µM,·,–,·,·,·
